{"source": "PubChem BioAssay (NCI)", "note": "This is part of a sample that, as a whole, favours compounds with a hit. Of some 83,000 tested, about 20% had one in any assay.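 Values shown are percent growth following 48 h exposure of cells in 96-well plates to a single concentration of compound; below 10 was considered active.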 Values without a mark were called inactive. Activity calls are given as the source filed them."}
{"system": "U251 CNS", "experiment": "NCI-60 one-dose screen, 48 h (100 = growth as untreated, 0 = no growth, -100 = all killed)", "settings": "10 µM unless noted", "description": "Growth inhibition of the U251 human tumor cell line is measured as a screen for anti-cancer activity. Cells are grown in 96 well plates and exposed to the test compound for 48 hours. Compounds are tested at a single concentration, which is 10^-5 M for most compounds. The reported endpoint is percent growth (GI% or GIPRCNT), where numbers from 0 - 100% represent growth inhibition, and numbers from -100% - 0 represent cell death. For example, a value of 40 represents 60% growth inhibition. A value of 0 means no net growth occurred over the course of the experiment. A value of -40 indicates 40% of cells at the beginning of the experiment died by the end of the experiment. A value of -100 means all cells are dead at the end of the experiment.\nNCI-60 Human Tumor Cell Lines Screen was performed using the standard one-dose NCI protocol, which is described in more detail at https://dtp.cancer.gov/discovery_development/nci-60/default.htm.\nCompounds with GIPRCNT values below 10 were considered active. Activity score was based on GIPRCNT using the following formula: […]\nScore is 0 for GIPRCNT values of 100 or above, 50 for GIPRCNT values of 0, and 100 for GIPRCNT values of -100."}
{"molecule": "CSc1nc2ncncc2[nH]1", "growth": "101%"}
{"molecule": "COc1cc(Nc2ncc(F)c(Nc3ccc4c(n3)NC(=O)C(C)(C)O4)n2)cc(OC)c1OC", "growth": "48.5%"}
{"molecule": "COc1ccc2c(CCC(c3ccccc3)c3ccccc3)c3[n+](cc2c1OC)CCc1cc2c(cc1-3)OCO2", "growth": "10.5%"}
{"molecule": "N#CCNC(=O)c1ccc(-c2ccnc(Nc3ccc(N4CCOCC4)cc3)n2)cc1", "growth": "19.3%"}
{"molecule": "COc1cc2c(cc1O)c(=O)n(CCN(C)C)c1c3cc4c(cc3ncc21)OCO4", "growth": "-49% (active)"}
{"molecule": "O=C(c1ccc(F)c(F)c1Nc1ccc(I)cc1F)N1CC(O)([C@@H]2CCCCN2)C1", "growth": "15.3%"}
{"molecule": "O=C(Cn1cncn1)Nc1ccc(-c2nc3ccccc3s2)cc1", "growth": "90%"}
{"molecule": "CN1[C@@H]2CC[C@H]1/C(=C\\c1ccccc1)C1=C2[C@@H](c2ccccc2)C(C#N)=C(N)O1", "growth": "77.7%"}
{"molecule": "C[C@@H](Oc1cc(C(=O)Nc2ccc(C(=O)N3CCN(C)CC3)cc2)nnc1N)c1c(Cl)ccc(F)c1Cl", "growth": "52.1%"}
{"molecule": "Nc1cc(C(F)(F)F)c(-c2cc(N3CCOCC3)nc(N3CCOCC3)n2)cn1", "growth": "-2.08% (active)"}
{"molecule": "COC(=O)c1[nH]cnc1/N=N/N(C)CCO", "growth": "104%"}
{"molecule": "CCN1CCN(Cc2ccc(Cc3ncc(F)c(-c4cc(F)c5nc(C)n(C(C)C)c5c4)n3)nc2)CC1", "growth": "45.7%"}
{"molecule": "C=CCCCOC1[C@H](OCc2ccccc2)C(OCc2ccccc2)C(OC)O[C@@H]1CNC(=O)c1cccc(I)c1", "note": "(stereo not given in full)", "growth": "25.4%"}
{"molecule": "O=C(Cc1ccc(/C=C/C(=O)c2ncc[nH]2)cc1)Nc1ccc(S(F)(F)(F)(F)F)cc1", "growth": "37%"}
{"molecule": "CC(C)c1cc(CNc2nc(Nc3cc(C4CC4)[nH]n3)cc(N3CCN(C)CC3)n2)on1", "growth": "1.02% (active)"}
{"molecule": "C=C1[C@@H](O)C[C@H]2C(C)(C)C[C@H](Cl)C[C@]2(C)[C@H]1C[C@H](O)[C@H]1CC(=O)NC1=O", "growth": "-16.8% (active)"}
{"molecule": "CCN1CCN(c2cc(C)nc(N(CCCNc3ccnc4cc(Cl)ccc34)Cc3ccc4c(c3)OCO4)n2)CC1", "growth": "-45.4% (active)"}
{"molecule": "O=C(Nc1ccc(Nc2ncnc3sc4c(c23)CCOC4)cc1)Nc1ccc(Cl)c(C(F)(F)F)c1", "growth": "99.9%"}
{"molecule": "Cc1cc(N2CCOCC2)nc(N(CCNc2ccnc3cc(Cl)ccc23)Cc2cccs2)n1", "growth": "-10.5% (active)"}
{"molecule": "CC1CCC(n2cnc3c(Cl)ncnc32)O1", "note": "(stereo not given)", "growth": "102%"}
{"molecule": "Cc1ccccc1Nc1nc2nonc2nc1Nc1cccc(C)c1C", "growth": "29.9%"}
{"molecule": "C=CC(=O)N1CCC[C@H](n2c(=O)n(-c3ccc(Oc4ccccc4)cc3)c3c(N)ncnc32)C1", "growth": "89.2%"}
{"molecule": "C=C1C(=O)O[C@H]2[C@H]1CC/C(C=Nc1c(N)cc(C(F)(F)F)cc1C(F)(F)F)=C\\CC[C@@]1(C)O[C@@H]21", "growth": "8.57% (active)"}
{"molecule": "CC(C)OP(=O)(CCC(=O)c1c[nH]c2ccccc12)OC(C)C", "growth": "90.1%"}
{"molecule": "COc1cc2c(Oc3ccc(NC(=O)C4(C(=O)Nc5ccc(F)cc5)CC4)cc3F)ccnc2cc1OCCCN1CCOCC1", "growth": "-57.8% (active)"}
{"molecule": "CC(=Nc1ccccc1)C1=C(O)C(Cc2ccc(O)cc2)NC1=O", "note": "(stereo not given)", "growth": "12.8%"}
{"molecule": "O=c1sn(-c2cccc3ccccc23)c(=O)n1Cc1ccccc1", "growth": "97.1%"}
{"molecule": "CCN1/C(=C/C=C/c2n(-c3ccccc3)c3ccc(-c4nc5ccccc5s4)cc3[n+]2CC)N(c2ccccc2)c2ccc(-c3nc4ccccc4s3)cc21", "growth": "4.79% (active)"}
{"molecule": "O=C1C=CC2(NN=C(c3ccccc3)N2c2ccc(Cl)cc2)c2cccc(O)c21", "note": "(stereo not given)", "growth": "18.1%"}
{"molecule": "CSC1=C(N)C(=O)c2[nH]cc(CO)c2C1=N", "growth": "-95.1% (active)"}
{"molecule": "CC(C)(C)c1ccc(Cn2cc(CSc3nc4ccccc4s3)nn2)cc1", "growth": "93.3%"}
{"molecule": "COc1ccc(OC)c(NC2=C(SCCc3ccccc3)C(=O)c3ccccc3C2=O)c1", "growth": "77%"}
{"molecule": "CN(C)CCOC(=O)Nc1nc2ccc(Sc3ccccc3)cc2[nH]1", "growth": "26.5%"}
{"molecule": "COC(=O)C1=C(C(=O)OC)C23C=C(C)C1C2=C(C)C1(CC1)[C@@](C)(O)C3=O", "note": "(stereo not given in full)", "growth": "2.06% (active)"}
{"molecule": "Cc1cc(-c2cc(OC(=O)c3ccccc3)ccc2Cl)cc2nnc(Nc3ccc(OCCN4CCCC4)cc3)nc12", "growth": "84.8%"}
{"molecule": "FC(F)(F)c1ccc(CNc2ccc(Cc3c[nH]c4ncc(Cl)cc34)cn2)cn1", "growth": "18.2%"}
{"molecule": "Cn1cc(-c2[nH]c3cc(NC(=O)[C@H](N)C4CCCCC4)cc4c3c2C=NNC4=O)cn1", "growth": "-83.3% (active)"}
{"molecule": "CN1CC[C@H](c2c(O)cc(O)c3c(=O)cc(-c4ccccc4Cl)oc23)[C@H](O)C1", "growth": "5.78% (active)"}
{"molecule": "Cn1cnc2c(F)c(Nc3ccc(Br)cc3F)c(C(=O)NOCCO)cc21", "growth": "51.5%"}
{"molecule": "CC(N)C(Cc1ccccc1)c1ccc(Cl)cc1", "note": "(stereo not given)", "growth": "86.4%"}
